The list is not random: actives were taken first. Their share in the collection is about 9.4%.
HTT aggregate: reduces HttQ103-GFP aggregates in PC12 cells; PC12 HttQ103-GFP aggregates, Acumen cytometry, 40 h; Potency, µM (highest dose often 46.1 µM), usual class: inhibitors; 220,000 compounds, 1.1% hits; AID 1688; also: nearly all actives have a fitted effect of over 60% in size
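Aggregates are detected as GFP objects 1–25 µm with signal 6 STDEV over background in lysates of induced PC12 cells. These carry Huntingtin exon 1 with 103 glutamines fused to GFP under an ecdysone promoter; compounds titrated.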
ALDH1A1 block: inhibitors of human aldehyde dehydrogenase 1A1 | P00352 | 220,000 compounds, 7.3% hits | AID 1030 | Purified ALDH1A1, NADH fluorescence, propionaldehyde substrate | Potency, µM (titrated, usually from 75.3 µM), actives largely listed as inhibitors; active = well fitted inhibition curve with a large enough effect, not every such curve was filed as active; inconclusive = small, poorly fitted or top-dose-only effect, or another doubt; inactive = no such curve, though single readings can be large or run the other way
HTT cytoprotect: protects HTT-Q103 PC12 cells, measured by ATP; AID 1471; Potency, µM (doses to about 56.4 µM), actives largely listed as activators; 230,000 compounds, 0.14% hits; PC12 HTT-Q103 induced, cytoprotection, ATP luminescence, 40 h; also: nearly all actives have a fitted effect of over 45% in size
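Quantitative HTS on tebufenozide-induced (100 nM) PC12 cells expressing HTTQ103 exon 1–GFP; compounds tested as a concentration series; survival measured via cellular ATP.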
HPGD block: blocks human HPGD enzyme activity | 150,000 compounds, 4.3% hits | purified HPGD, NADH fluorescence kinetic, PGE2 substrate | Potency, µM, usual class: inhibitors | P15428; active = well fitted inhibition curve with a large enough effect, not every such curve was filed as active; inconclusive = small, poorly fitted or top-dose-only effect, or another doubt; inactive = no such curve, though single readings can be large or run the other way
Target sequence (P15428 whole entry, looked up): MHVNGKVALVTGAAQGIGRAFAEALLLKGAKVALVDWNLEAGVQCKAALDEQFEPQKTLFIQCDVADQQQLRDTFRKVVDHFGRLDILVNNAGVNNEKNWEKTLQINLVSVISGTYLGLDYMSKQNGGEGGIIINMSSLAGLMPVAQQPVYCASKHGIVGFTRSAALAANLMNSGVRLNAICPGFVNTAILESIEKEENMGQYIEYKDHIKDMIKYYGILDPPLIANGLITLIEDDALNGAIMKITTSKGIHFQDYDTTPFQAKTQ
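20 nM HPGD preincubated 15 min at room temperature with compound in 50 mM Tris-HCl pH 8, 0.01% Tween 20. Started with 1 mM NAD+ and 30 uM prostaglandin E2; NADH fluorescence (360/450 nm) read 5 times over 30-s intervals, last minus first.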
IMPase cell inh: membrane-permeable compound that blocks inositol monophosphatase. CHO-M1 cells, IP1 accumulation, HTRF TR-FRET ratio. 120,000 tested, under 10 active. inhibition (IP1 accumulation), % at 46.1 µM. P97697; active = well fitted curve in the direction sought with a large enough effect in the signal ratio, not every such curve was filed as active; inconclusive = small, poorly fitted or top-dose-only effect, or a change in a side signal; inactive = no such curve, though single readings can be large or run the other way; the % refers to the signal ratio;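 also: cells stimulated with carbachol in lithium chloride buffer; higher means more IMPase inhibition seen as more IP1 and lower FRET ratio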
Target sequence (P97697 whole entry, looked up): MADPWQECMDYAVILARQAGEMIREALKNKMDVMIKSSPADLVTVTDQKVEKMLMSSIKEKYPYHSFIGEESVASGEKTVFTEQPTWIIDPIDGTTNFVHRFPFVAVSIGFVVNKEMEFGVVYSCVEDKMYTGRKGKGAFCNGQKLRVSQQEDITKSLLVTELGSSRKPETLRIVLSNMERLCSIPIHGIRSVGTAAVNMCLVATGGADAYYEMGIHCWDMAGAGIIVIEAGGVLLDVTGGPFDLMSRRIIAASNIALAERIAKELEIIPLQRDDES
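Cellular IMPase inhibition is scored as a rise in cytosolic IP1, detected by competitive TR-FRET between d2-labelled IP1 and a europium anti-IP1 antibody. M1-expressing CHO cells were stimulated with carbachol for 30 min at 37C, with lithium (50 mM LiCl) present in the buffer.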
IMPase Li inh: membrane-permeable IMPase blocker, potentiated with lithium; CHO-M1 cells, IP1 TR-FRET (IP-One), carbachol + lithium; Potency, µM (titrated, usually from 59.4 µM), hits mostly inhibitors; 210,000 compounds, 0.35% hits;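 also: IP1 builds up when IMPase is blocked and the TR-FRET signal falls; nearly all actives have a fitted effect of over 50% in size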
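Readout is a homogeneous TR-FRET IP1 immunoassay (Ex 320, Em 665 and 620), where raised cytosolic IP1 lowers signal. Cells were CHO-M1 treated 30 min at 37C with test compounds plus a little lithium; AC50 values came from Hill-equation fitting.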
Hits are given with their value; ! = not confirmed by another sample; [ ] = dose if it differs, or a comment. Unless noted, calls follow the shape of the dose curve; as a rule, active = well fitted curve in the direction sought with a large enough effect; inconclusive = small, poorly fitted or top-dose-only effect, or another doubt; inactive = no such curve, though single readings can be large; an effect the other way counts as inactive or inconclusive.

Screening CC(=O)Oc1oc(-c2ccccc2)nc1C=Nc1ccccc1 returned HTT aggregate inactive, ALDH1A1 block 18µM, HTT cytoprotect inactive, HPGD block 16µM, IMPase cell inh inactive and IMPase Li inh inactive.
`COc1cc(/C=C2\C(=N)N3N=CSC3=NC2=O)cc(Br)c1OC(=O)c1ccco1` gave HTT aggregate inactive, ALDH1A1 block inconclusive and IMPase Li inh inactive.
Cc1ccc(CN2CCc3c(OCc4ccc(F)cc4)cccc3C2=O)cc1 was read as HTT aggregate inconclusive, ALDH1A1 block inactive, HTT cytoprotect inactive[10 µM], HPGD block inactive, IMPase cell inh inactive and IMPase Li inh inactive.
O=C(Nc1ccc(S(=O)(=O)N2CCc3ccccc32)cc1)c1ccc2c(c1)OCO2 was read as HTT aggregate inconclusive, ALDH1A1 block 18µM, HTT cytoprotect inactive[10 µM], HPGD block inactive, IMPase cell inh inactive and IMPase Li inh inactive.
`Cc1ccccc1NC(=O)c1ccc(CN(c2ccccc2)S(=O)(=O)c2ccccc2)cc1` gave HTT aggregate inactive, ALDH1A1 block inactive, HTT cytoprotect inactive[10 µM], HPGD block inactive and IMPase Li inh inactive.
Screening O=C(Nc1ccc2ccccc2c1)c1ccc(Cl)cc1Cl returned HTT aggregate inactive[9.22 µM] and HTT cytoprotect inactive[10 µM].
`CCOC(=O)Cc1ccc(NC(=O)Nc2cc3c(cc2N2CCCCC2)n(C)c(=O)n3C)cc1` gave IMPase cell inh inactive.
`O=C(NNC(=O)c1ccc2ccccc2c1O)c1ccccc1Cl` gave HTT aggregate 31.6µM, ALDH1A1 block inactive, HTT cytoprotect inactive[10 µM], HPGD block inactive, IMPase cell inh inactive and IMPase Li inh inactive.
Screening CCCn1c(-c2ccc(F)cc2)nc2c(NCC(C)(C)CN(C)C)nc(C)nc21 returned ALDH1A1 block inconclusive, HTT cytoprotect inactive, HPGD block inconclusive and IMPase Li inh inactive.
Screening Cc1ccc(N2/C(=N/c3nc(C)cc(C)n3)NC(=O)CC2C(=O)O)cc1 (stereo not drawn) returned HTT aggregate inactive, ALDH1A1 block inactive, HTT cytoprotect inactive, HPGD block inactive, IMPase cell inh inactive and IMPase Li inh inactive.
`CCC(CC)(CC(=O)Nc1cccc(/C=C/c2nc(C3CCC3)cs2)c1)C(=O)O` gave HTT aggregate inactive, ALDH1A1 block inconclusive, HTT cytoprotect inactive, HPGD block inconclusive and IMPase Li inh inactive.
O=C(O)C1CC=CCC1C(=O)Nc1ccc(Oc2ccc(Cl)cc2)cc1 (stereo not drawn) was read as HTT aggregate inactive, ALDH1A1 block 1.41µM, HPGD block inactive and IMPase Li inh inactive.
For O=C(O)CN1CCCC1=Nc1ccccc1 the results were HTT aggregate inactive, ALDH1A1 block 89.1µM, HTT cytoprotect inactive, HPGD block inactive, IMPase cell inh inactive and IMPase Li inh inactive.
For COCCn1c(=O)c(-c2ccc(Cl)cc2)nc2cncnc21 the results were ALDH1A1 block inconclusive, HTT cytoprotect inconclusive, HPGD block inconclusive and IMPase Li inh inactive.
`Cc1ccc(NC(=O)c2c(C)nn(-c3ccccc3)c2Cl)cc1` gave HTT aggregate inactive, ALDH1A1 block inactive, HTT cytoprotect inactive[10 µM], HPGD block 14µM, IMPase cell inh inactive and IMPase Li inh inactive.
O=C(CCl)Nc1cc(SCC(O)CO)cc([N+](=O)[O-])c1 (stereo not drawn) was read as HTT aggregate 2.8µM, ALDH1A1 block inactive, HTT cytoprotect inactive[10 µM] and IMPase Li inh inactive.
`CC(=O)N(C)C1=C(N2CCOCC2)C(=O)c2ccccc2C1=O` gave HTT aggregate 25µM, ALDH1A1 block inconclusive, HTT cytoprotect inactive, HPGD block inactive, IMPase cell inh inactive and IMPase Li inh inactive.
`CCc1ccc(S(=O)(=O)Nc2ccc3oc(C)c(C(=O)OCCOC)c3c2)cc1` gave IMPase cell inh inactive.
COc1ccc(Nc2cnn(-c3nc4ccccc4s3)c(=O)c2Cl)cc1 was read as HTT aggregate inconclusive, ALDH1A1 block 8.9µM, HTT cytoprotect inactive[10 µM], HPGD block inactive and IMPase Li inh inactive.
COc1cc(OC)cc(C(=O)NC(=S)NCCc2ccccc2)c1 was read as HTT aggregate inactive, ALDH1A1 block 1.1µM, HTT cytoprotect inactive, HPGD block inactive, IMPase cell inh inactive and IMPase Li inh inactive.
For O=C(NC1CC1)C1=C[C@@H](c2ccc3c(c2)OCO3)C[C@@H](OCc2ccc(CO)cc2)O1 the results were HTT aggregate inactive[9.22 µM], ALDH1A1 block inactive, HTT cytoprotect inactive[10 µM] and IMPase Li inh inactive.
`COc1ccc(CNC(=O)C2CCCN2C)cc1OC` (stereo not drawn) gave HTT aggregate inactive[9.22 µM] and HTT cytoprotect inactive[10 µM].
Screening Cc1cc(NC(=O)CCN2CCC(C(N)=O)CC2)ccc1Br returned HTT aggregate inactive, ALDH1A1 block inconclusive, HTT cytoprotect inactive, HPGD block inactive, IMPase cell inh inactive and IMPase Li inh inactive.
Screening O=S(=O)(c1cccc2cnccc12)N1CCCNCC1 returned HTT aggregate 13µM!, ALDH1A1 block inactive, HTT cytoprotect inconclusive, HPGD block inactive, IMPase cell inh inactive and IMPase Li inh inactive.
CC(C)=CCC/C(C)=C/CO/N=C1/C[C@@H](O)[C@@H](O)[C@@H]2[C@@H]3C(=O)N(C[C@@H]4CCCO4)C(=O)[C@H]3CC[C@H]12 was read as ALDH1A1 block inactive[13.5 µM] and HTT cytoprotect inconclusive.
Screening CS(=O)(=O)Nc1ccc([N+](=O)[O-])cc1OC1CCCCC1 returned ALDH1A1 block 22µM, HTT cytoprotect inactive, HPGD block inactive, IMPase cell inh inactive and IMPase Li inh inactive.
`O=C(CSc1nc2[nH]ncc2c(=O)[nH]1)c1ccc(Cl)cc1` gave HTT aggregate inactive[9.22 µM], ALDH1A1 block 2.51µM, HTT cytoprotect inactive and IMPase Li inh inconclusive.
Screening CCN(CC)c1ccc(/C=C2/SC(=O)N(C(C)C)C2=O)o1 returned HTT aggregate inconclusive, ALDH1A1 block 2.5µM, HPGD block inactive and IMPase Li inh inactive.
Screening Cc1ccccc1CSCCNC(=O)CCSc1ccccc1 returned HTT aggregate inactive, ALDH1A1 block 7.1µM, HTT cytoprotect inactive, HPGD block 10µM, IMPase cell inh inactive and IMPase Li inh inactive.
`Cc1noc(C)c1C(=O)N1CCC2(CCCN(C(=O)Nc3ccccc3)C2)CC1` gave ALDH1A1 block inactive, HTT cytoprotect inactive, HPGD block inactive and IMPase Li inh inactive.

Screening results: PubChem BioAssay, National Center for Advancing Translational Sciences (NCATS)
